# Test results published in publication PMC11995724, “Antibiotic target discovery by integrated phenotypic and activity-based profiling of electrophilic fragments” (Cell chemical biology, 2025).
# The campaign covered roughly 3,200 compounds. About 75 (2%) showed an effect of 50% or more. This is one part of a sample in which strong results are shown more often than they occur.
# System: T1, S. aureus MSSA476
# T1 construct: MSSA476
# Design: species or system S. aureus MSSA476 (TSB) or V. cholerae SAD30 (LB); 384-well bacterial growth screen at 25 uM, OD600 relative to DMSO control
# Conditions: relative growth, OD600, TSB; 25 µM; inhibitor
row,SMILES,% of control remaining
1,"COCC(C)NC(=O)C(C#N)=Cc1cccc(F)c1F (stereo not shown) [9-F09, 2-cyano-3-(2,3-difluorophenyl)-N-(1-methoxypropan-2-yl)prop-2-enamide]",101.873%
2,"CSc1cccc(-n2c(C)cc(C(=O)CCl)c2C)c1 [10-J16, 2-chloro-1-{2,5-dimethyl-1-[3-(methylsulfanyl)phenyl]-1H-pyrrol-3-yl}ethan-1-one]",12.8125%
3,"Cc1cc(C)n(CCCNC(=O)C(C)Cl)n1 (stereo not shown) [7-O19, 2-chloro-N-[3-(3,5-dimethyl-1H-pyrazol-1-yl)propyl]propanamide]",98.2732%
4,"CC1CCN(C(=O)CCl)c2cc(C(F)(F)F)ccc2S1 (stereo not shown) [5-J07, 2-chloro-1-[2-methyl-7-(trifluoromethyl)-2,3,4,5-tetrahydro-1,5-benzothiazepin-5-yl]ethan-1-one]",106.011%
5,"Cc1ccc(C=C(C#N)C(=O)Nc2nccs2)s1 [8-P13, 2-cyano-3-(5-methylthiophen-2-yl)-N-(1,3-thiazol-2-yl)prop-2-enamide]",93.61%
6,"COc1ccc(-c2csc(NC(=O)CCl)n2)c(OC)c1 [4-F12, 2-chloro-N-[4-(2,4-dimethoxyphenyl)-1,3-thiazol-2-yl]acetamide]",83.4683%
7,"C=CC(=O)NCCc1nnc(C)s1 [3-G22, N-[2-(5-methyl-1,3,4-thiadiazol-2-yl)ethyl]prop-2-enamide]",111.45%
8,"C=CC(=O)Nc1cc(NC(=O)c2ccc([N+](=O)[O-])o2)ccc1F [3-J04, N-[4-fluoro-3-(prop-2-enamido)phenyl]-5-nitrofuran-2-carboxamide]",-4.528%
9,"CCN(c1ccc(C(=O)CCl)cc1)S(C)(=O)=O [10-F04, N-[4-(2-chloroacetyl)phenyl]-N-ethylmethanesulfonamide]",2.1875%
10,"Cc1cc(C(=O)CCl)c(C)n1CCc1ccccc1 [10-B18, 2-chloro-1-[2,5-dimethyl-1-(2-phenylethyl)-1H-pyrrol-3-yl]ethan-1-one]",102.188%
11,Cc1cccc(-n2cc(C(=O)CCl)nn2)c1 [10-L07],0%
12,"Cc1cc(NC(=O)CCl)c([N+](=O)[O-])cc1C [4-F21, 2-chloro-N-(4,5-dimethyl-2-nitrophenyl)acetamide]",87.2797%
13,"NC(=O)COc1ccc(C(=O)CCl)cc1 [10-M07, 2-[4-(2-chloroacetyl)phenoxy]acetamide]",111.563%
14,"C=CC(=O)NC1CCN(c2nnnn2C)CC1 [3-G06, N-[1-(1-methyl-1H-1,2,3,4-tetrazol-5-yl)piperidin-4-yl]prop-2-enamide]",85.677%
15,"O=C1CCc2cc(C(=O)CCl)ccc2N1 [10-M03, 6-(2-chloroacetyl)-1,2,3,4-tetrahydroquinolin-2-one]",83.125%
16,"Cc1cc(C(=O)CCl)c(C)n1CCc1cccs1 [10-F16, 2-chloro-1-{2,5-dimethyl-1-[2-(thiophen-2-yl)ethyl]-1H-pyrrol-3-yl}ethan-1-one]",20.3125%

row,SMILES,% of control remaining
1,"CCCC(=O)Nc1ccc(C(=O)C(C)Cl)cc1 (stereo not shown) [10-O06, N-[4-(2-chloropropanoyl)phenyl]butanamide]",121.875%
2,O=C(CCl)c1cn(-c2ccc(F)cc2)nn1 [10-F05],0%
3,"O=C(Nc1nccs1)N1CCSSCC1 [10-O22, N-(1,3-thiazol-2-yl)-1,2,5-dithiazepane-5-carboxamide]",109.063%
4,"Cc1cc(-n2c(C)cc(C(=O)CCl)c2C)no1 [10-C18, 2-chloro-1-[2,5-dimethyl-1-(5-methyl-1,2-oxazol-3-yl)-1H-pyrrol-3-yl]ethan-1-one]",123.125%
5,"CCc1cnc(N2CCN(C(=O)C(C)Cl)CC2)s1 (stereo not shown) [7-C20, 2-chloro-1-[4-(5-ethyl-1,3-thiazol-2-yl)piperazin-1-yl]propan-1-one]",99.2151%
6,"CC(=O)c1cccc(S(=O)(=O)N2CCN(C(=O)CCl)CC2)c1 [4-F05, 1-[4-(3-acetylbenzenesulfonyl)piperazin-1-yl]-2-chloroethan-1-one]",105.574%
7,"COc1ccc(N2C(=O)C=CC2=O)c([N+](=O)[O-])c1 [10-L11, 1-(4-methoxy-2-nitrophenyl)-2,5-dihydro-1H-pyrrole-2,5-dione]",100%
8,"O=C1C=CC(=O)N1c1ccccc1F [10-D17, 1-(2-fluorophenyl)-2,5-dihydro-1H-pyrrole-2,5-dione]",118.75%
9,"Cc1cc(C(=O)C(C)Cl)c(C)n1-c1ccc(OC(F)F)cc1 (stereo not shown) [10-E10, 2-chloro-1-{1-[4-(difluoromethoxy)phenyl]-2,5-dimethyl-1H-pyrrol-3-yl}propan-1-one]",125.938%
10,"C=CC(=O)N(CC)CC(=O)N1CCCC1c1cn(C)nc1C (stereo not shown) [2-N12, N-{2-[2-(1,3-dimethyl-1H-pyrazol-4-yl)pyrrolidin-1-yl]-2-oxoethyl}-N-ethylprop-2-enamide]",110.009%
11,"N#CC(=Cc1cccc(O)c1)C(=O)NCCc1ccccc1 [8-N03, 2-cyano-3-(3-hydroxyphenyl)-N-(2-phenylethyl)prop-2-enamide]",116.183%
12,"C=CC(=O)NCc1nc2c(s1)CCCC2 [1-G18, N-[(4,5,6,7-tetrahydro-1,3-benzothiazol-2-yl)methyl]prop-2-enamide]",119.56%
13,"Cc1cc(C(=O)CCl)c(C)n1-c1ccc(S(N)(=O)=O)cc1 [10-N14, 4-[3-(2-chloroacetyl)-2,5-dimethyl-1H-pyrrol-1-yl]benzene-1-sulfonamide]",121.875%
14,"O=C(CCl)Cc1cccc(Cl)c1 [10-E17, 1-chloro-3-(3-chlorophenyl)propan-2-one]",119.375%
15,"CCN1C(=O)CC[C@H](CNC(=O)C(C)Cl)[C@H]1c1cnn(C)c1 (mixture of isomers) [6-L13, rac-2-chloro-N-{[(2R,3S)-1-ethyl-2-(1-methyl-1H-pyrazol-4-yl)-6-oxopiperidin-3-yl]methyl}propanamide]",89.122%
